A short description of assay [1]: Nuclear factor erythroid 2-related factor 2/antioxidant responsive element (Nrf2/ARE) small molecule agonists: qHTS cell viability counter screen in human keratinocytes (AID 1919968; active = well fitted curve in the direction sought with a large enough effect in the repeat runs; an effect the other way counts as inactive or inconclusive; also: nearly all actives have a fitted effect of over 55% in size). A digest of the protocol:
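Seed 1,500 KeratinoSens cells per well, then incubate 5 h at 37 C/5% CO2. Add compounds in DMSO and incubate 23 h. Add CellTiter-Fluor, wait 1 h and read fluorescence.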
A general note: qHTS replaces the single test concentration by a dilution series.

The nature of assay [2]: Nuclear factor erythroid 2-related factor 2/antioxidant responsive element (Nrf2/ARE) small molecule agonists: luciferase reporter gene qHTS assay in human keratinocytes (AID 1919969; also: nearly all actives have a fitted effect of over 35% in size; also: potency is read from the fitted curve at half-maximal effect). (In general: A reporter such as luciferase makes a cellular process visible.)
The target in assay [3] is Gonadotropin-releasing hormone receptor (Homo sapiens) (UniProt P30968). Nature of the assay: Human gonadotropin-releasing hormone receptor (GnRHR) small molecule agonists, calcium flux assay in GnRHR-HEK293 cells (AID 1920063). Also: nearly all actives have a fitted effect of over 35% in size. The method in brief: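 Cells: HEK293 stably expressing human GnRHR. Steps: overnight (18 h) culture, 1 h calcium dye loading at 37 C, compound addition, kinetic fluorescence read at 480/540 nm. Each compound tested at 15 concentrations in triplicate.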
Chain of Gonadotropin-releasing hormone receptor (Homo sapiens) (P30968 whole entry, looked up): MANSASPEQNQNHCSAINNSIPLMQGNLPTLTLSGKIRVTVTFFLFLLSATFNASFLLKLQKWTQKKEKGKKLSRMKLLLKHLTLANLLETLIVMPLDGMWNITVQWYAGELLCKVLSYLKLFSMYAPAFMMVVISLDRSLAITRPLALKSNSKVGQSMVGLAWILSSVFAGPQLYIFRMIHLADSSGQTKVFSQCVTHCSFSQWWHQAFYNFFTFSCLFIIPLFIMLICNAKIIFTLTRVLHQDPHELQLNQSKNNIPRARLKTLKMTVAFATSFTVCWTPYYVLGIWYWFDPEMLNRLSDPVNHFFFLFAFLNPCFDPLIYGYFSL
On the technique in general: Calcium assays in cells follow changes in intracellular calcium, usually with a dye or a luminescent sensor.

In assay [4] the target is KiSS-1 receptor (Homo sapiens) (UniProt Q969F8). Nature of the assay: Human kisspeptin (KISS1R) small molecule agonists, calcium flux assay in KISS1R-HEK293 cells (AID 1920064; active = well fitted curve in the direction sought with a large enough effect in the repeat runs; an effect the other way counts as inactive or inconclusive). A digest of the protocol:
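Cells plated and incubated 18 h; dye added, 1 h at 37 C; compounds in DMSO pinned in; signal read at 480/540 nm every second for 3 min. Each compound tested at 15 concentrations in triplicate.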

Assay [5] can be described thus: p53 small molecule agonists, cell-based qHTS assay with human liver microsomes (AID 1963577).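 Also: p53 response element beta-lactamase reporter cells with liver microsomes plus NADPH.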 The method in brief: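 Cells carrying a p53-responsive bla reporter were rested 5 h (37 C, 5% CO2) before compound transfer. Human liver microsomes plus NADPH, 0.5 mg/mL final apiece, supplied metabolism during the 16 h 37 C exposure.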
The nature of assay [6]: p53 small molecule agonists, cell-based qHTS assay with human liver microsomes: qHTS cell viability counter screen (AID 1963579). Also: nearly all actives have a fitted effect of over 45% in size. A digest of the protocol:
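Seed p53RE-bla cells at 4,000 per well; incubate 5 h at 37 C; add compound, human liver microsomes and NADPH; incubate 16 h at 37 C; add CellTiter-Glo; after 30 min at room temperature, read luminescence.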

Assay [7] can be described thus: p53 small molecule agonists, cell-based qHTS assay with rat liver microsomes: qHTS cell viability counter screen (AID 1963580). Also: nearly all actives have a fitted effect of over 45% in size. The method in brief: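 HCT-116 p53RE-bla, 4,000 cells/well, 5 h pre-incubation; cpd + rat liver microsomes 0.5 mg/mL + NADPH 0.5 mg/mL (final); 16 h, 37 C; CellTiter-Glo, 30 min RT; luminescence.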
A short description of assay [8]: p53 small molecule agonists, cell-based qHTS assay: qHTS cell viability counter screen (AID 1963581). Also: nearly all actives have a fitted effect of over 45% in size. The method in brief:
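Cells: HCT-116 with p53 response element-driven beta-lactamase. Treatment: 16 h, 37 C, compounds in DMSO. Read: CellTiter-Glo luminescence after 30 min RT.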

Assay [9] can be described thus: p53 small molecule agonists, cell-based qHTS assay (AID 1963582; active = well fitted activation curve with a large enough effect in the signal ratio in the repeat runs, not every such curve was filed as active; the % refers to the signal ratio). A digest of the protocol:
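Quantitative HTS in p53RE-bla cells: after a 5 h settling period, compounds delivered in DMSO were left on cells for 16 h at 37 C, and reporter induction was measured as fluorescence following 2 h substrate loading.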

The target of assay [10] is 5-hydroxytryptamine receptor 2A (Homo sapiens) (UniProt P28223). Nature of the assay: 5-hydroxytryptamine receptor 2A (HTR2A) small molecule antagonists, cell-based qHTS assay (AID 1963586). Also: nearly all actives have a fitted effect of over 45% in size. A digest of the protocol: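 Antagonist-mode intracellular calcium assay: DOI (4 nM) added after 5 min compound pre-incubation at room temperature to dye-loaded HTR2A-CHO cells. Fluorescence followed for 3 min, sampled every second.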
Chain of 5-hydroxytryptamine receptor 2A (Homo sapiens) (P28223 whole entry, looked up): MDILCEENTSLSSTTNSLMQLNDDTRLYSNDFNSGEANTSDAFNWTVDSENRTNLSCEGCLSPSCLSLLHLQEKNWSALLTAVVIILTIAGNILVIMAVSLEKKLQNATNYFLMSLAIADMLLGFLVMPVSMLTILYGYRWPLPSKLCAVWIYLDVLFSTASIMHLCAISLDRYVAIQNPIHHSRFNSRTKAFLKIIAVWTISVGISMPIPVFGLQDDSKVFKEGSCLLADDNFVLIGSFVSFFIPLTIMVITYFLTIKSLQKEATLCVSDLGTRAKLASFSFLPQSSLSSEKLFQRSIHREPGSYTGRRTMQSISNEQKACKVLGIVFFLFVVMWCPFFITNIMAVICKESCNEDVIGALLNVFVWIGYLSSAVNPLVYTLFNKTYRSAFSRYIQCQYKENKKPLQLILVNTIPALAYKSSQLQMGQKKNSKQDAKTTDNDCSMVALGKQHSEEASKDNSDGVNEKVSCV

Assay [11] has the same target. Kind of assay: 5-hydroxytryptamine receptor 2A (HTR2A) small molecule agonists, cell-based qHTS assay (AID 1963587). Also: nearly all actives have a fitted effect of over 30% in size. The method in brief:
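Kinetic calcium-flux fluorescence (2 min, 1 sec intervals) after compound addition in agonist mode. HTR2A-CHO cells were cultured 18 h, then dye-loaded 1 h at 37 C.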

The target of assay [12] is Muscarinic acetylcholine receptor M1 (Homo sapiens) (UniProt P11229). Nature of the assay: Cholinergic receptor muscarinic 1 (CHRM1) small molecule agonists, cell-based qHTS assay (AID 1963589). Also: nearly all actives have a fitted effect of over 35% in size. A digest of the protocol:
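Agonist-mode qHTS in CHO cells stably carrying human muscarinic M1. Intracellular calcium is tracked by fluorescence every second after compound transfer; each compound runs at 15 concentrations in three independent runs.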

Assay [13] is described as follows: cAMP Responsive Elements (CRE) small molecule agonists, cell-based qHTS assay (AID 1963590). A digest of the protocol:
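Agonist mode qHTS in CRE-bla HEK 293T cells: compounds dosed from DMSO for 3 h at 37 C/5% CO2, followed by LiveBLAzer B/G FRET substrate for 2 h at room temperature.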

Assay [14] is described as follows: cAMP Responsive Elements (CRE) small molecule antagonists, cell-based qHTS assay (AID 1963591; active = well fitted inhibition curve with a large enough effect in the signal ratio in the repeat runs, not every such curve was filed as active; the % refers to the signal ratio). The method in brief: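 Antagonist mode: test compounds are co-incubated with the adenylyl cyclase activator NKH477 (0.25 uM final) on CRE-bla HEK293T cells for 3 h at 37 °C, followed by LiveBLAzer substrate loading.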
Assay [15] has as its target Beta-2 adrenergic receptor (Homo sapiens) (UniProt P07550). Nature of the assay: Adrenergic beta2 receptor (ADRB2) small molecule antagonists, cell-based qHTS assay (AID 1963592). Also: series mostly up to about 92 µM; nearly all actives have a fitted effect of over 50% in size. The method in brief: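 Cells (CHO, stable ADRB2 overexpression) incubated 18-20hr at 37C; compounds added from DMSO; agonist mix (1nM isoproterenol, 100uM IBMX, 25uM Ro-20-1724) added; 0.5hr RT; d2-cAMP and anti-cAMP-cryptate added; 1hr RT; 665/615 nm read.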

Assay [16] shares this target. Kind of assay: Adrenergic beta2 receptor (ADRB2) small molecule agonists, cell-based qHTS assay (AID 1963593).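 Also: CHO cells stably overexpressing human ADRB2.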 A digest of the protocol: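 CHO cells stably over-expressing ADRB2 were plated overnight at 37C, then dosed with compounds plus a stimulation mix containing 100uM IBMX and 25uM Ro-20-1724 for 0.5hr at room temperature. cAMP was measured by HTRF competition, 1hr.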

For assay [17], the target named is D(2) dopamine receptor (Homo sapiens) (UniProt P14416). Nature of the assay: Dopamine D2 receptor (DRD2) small molecule agonists, cell-based qHTS assay (AID 1963594). Also: nearly all actives have a fitted effect of over 35% in size. A digest of the protocol:
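cAMP accumulation in DRD2-HEK293 cells measured by HTRF after 1 h detection; compounds added 10 min before NKH477 (200nM […]) forskolin-analogue stimulation, 30 min at room temperature, with Ro20-1724 present at 0.1 mM final.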

The target is the same in assay [18]. Nature of the assay: Dopamine D2 receptor (DRD2) small molecule antagonists, cell-based qHTS assay (AID 1963595; active = well fitted inhibition curve with a large enough effect in the signal ratio in the repeat runs, with a control signal flat; the % refers to the signal ratio). A digest of the protocol: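 Cells were plated and grown for 24 h at 37 °C. Ro20-1724 (0.1 mM final) went in first, then compound for 10 min. NKH477 (200 nM) with quinpirole (12 nM) followed for 30 min at RT, then HTRF detection reagents for 1 h.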

Assay [19] concerns the target Muscarinic acetylcholine receptor M1 (Homo sapiens) (UniProt P11229). Kind of assay: Cholinergic receptor muscarinic 1 (CHRM1) small molecule antagonists, cell-based qHTS assay (AID 1963588). Also: nearly all actives have a fitted effect of over 40% in size. The method in brief: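 CHRM1-CHO calcium-flux assay, antagonist mode. Cells were seeded 18 h, dye-loaded 1 h at 37 C and given compound for 5 min at RT, then acetylcholine was added at 50nM. FDSS fluorescence was read 3 min; 15 concentrations, three runs.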

SMILES strings stand for the structures. Results filed as inconclusive are left out. Active and inactive are the calls of the source. Unless noted, calls follow the shape of the full dose curve.

Chain of D(2) dopamine receptor (Homo sapiens) (P14416 whole entry, looked up): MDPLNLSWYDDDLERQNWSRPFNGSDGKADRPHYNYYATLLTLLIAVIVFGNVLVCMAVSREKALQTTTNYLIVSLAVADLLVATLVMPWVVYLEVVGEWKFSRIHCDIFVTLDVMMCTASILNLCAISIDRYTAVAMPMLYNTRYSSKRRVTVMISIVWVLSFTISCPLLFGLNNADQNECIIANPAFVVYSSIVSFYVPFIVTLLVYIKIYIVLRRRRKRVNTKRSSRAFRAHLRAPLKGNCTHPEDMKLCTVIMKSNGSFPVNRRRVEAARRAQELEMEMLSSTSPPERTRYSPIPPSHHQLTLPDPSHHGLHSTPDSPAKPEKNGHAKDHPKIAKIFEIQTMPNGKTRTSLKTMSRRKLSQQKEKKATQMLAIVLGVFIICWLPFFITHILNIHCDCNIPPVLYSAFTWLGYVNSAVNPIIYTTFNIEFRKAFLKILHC
Chain of Beta-2 adrenergic receptor (Homo sapiens) (P07550 whole entry, looked up): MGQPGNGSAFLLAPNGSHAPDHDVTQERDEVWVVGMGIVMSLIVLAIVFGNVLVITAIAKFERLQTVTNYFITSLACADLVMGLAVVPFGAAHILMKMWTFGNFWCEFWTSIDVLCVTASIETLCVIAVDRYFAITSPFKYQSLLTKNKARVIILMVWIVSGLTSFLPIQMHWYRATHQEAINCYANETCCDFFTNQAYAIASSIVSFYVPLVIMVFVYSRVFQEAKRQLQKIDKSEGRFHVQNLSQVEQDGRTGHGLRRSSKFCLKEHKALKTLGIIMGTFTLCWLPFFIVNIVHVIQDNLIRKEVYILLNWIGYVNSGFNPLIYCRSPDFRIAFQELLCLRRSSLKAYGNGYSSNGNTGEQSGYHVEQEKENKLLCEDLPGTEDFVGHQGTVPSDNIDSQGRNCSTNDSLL
Chain of KiSS-1 receptor (Homo sapiens) (Q969F8 whole entry, looked up): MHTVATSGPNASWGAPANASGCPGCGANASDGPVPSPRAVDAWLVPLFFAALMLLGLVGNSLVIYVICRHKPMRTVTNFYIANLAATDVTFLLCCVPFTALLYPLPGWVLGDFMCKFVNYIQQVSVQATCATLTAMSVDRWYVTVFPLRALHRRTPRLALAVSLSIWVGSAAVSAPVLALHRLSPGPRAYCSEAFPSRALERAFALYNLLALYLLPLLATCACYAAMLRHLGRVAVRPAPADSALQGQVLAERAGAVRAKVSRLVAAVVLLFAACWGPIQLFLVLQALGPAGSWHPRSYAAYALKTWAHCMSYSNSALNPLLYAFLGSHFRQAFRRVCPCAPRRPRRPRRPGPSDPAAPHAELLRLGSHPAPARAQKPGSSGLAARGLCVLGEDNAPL
Chain of Muscarinic acetylcholine receptor M1 (Homo sapiens) (P11229 whole entry, looked up): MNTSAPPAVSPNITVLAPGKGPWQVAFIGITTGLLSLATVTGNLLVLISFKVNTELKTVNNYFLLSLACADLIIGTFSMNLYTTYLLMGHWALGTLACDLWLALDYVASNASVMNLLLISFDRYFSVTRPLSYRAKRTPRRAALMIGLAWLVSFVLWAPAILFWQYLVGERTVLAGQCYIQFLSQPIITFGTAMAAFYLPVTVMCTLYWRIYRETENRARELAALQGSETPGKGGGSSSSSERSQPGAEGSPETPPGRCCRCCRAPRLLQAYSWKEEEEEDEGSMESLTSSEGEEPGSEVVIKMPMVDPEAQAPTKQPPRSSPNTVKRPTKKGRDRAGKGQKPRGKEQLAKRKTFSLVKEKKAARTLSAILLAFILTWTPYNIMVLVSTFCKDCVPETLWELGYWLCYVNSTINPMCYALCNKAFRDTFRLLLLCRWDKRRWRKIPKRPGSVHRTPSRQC

As for `CC(=N\O)/C(C)=N/O`, the Potency result in assay [1], in assay [2], in [3], in assay [4], in assay [5] and in [6] was “inactive” in each case. Further, the Potency entry in [7], in [8], in [9], in assay [10], in [11] and in assay [12] was “inactive” each time. Also, the Potency result in [13], in [14], in assay [15], in [16], in assay [17] and in assay [18] was “inactive” each time.

In the case of `CC(=O)N(c1onc(C)c1C)S(=O)(=O)c1ccc(N)cc1`, the Potency result in assay [1], in [2], in [3], in assay [4], in [5] and in assay [6] was “inactive” throughout. In addition, the Potency result in assay [7], in assay [8], in assay [9], in assay [10], in assay [11] and in [12] was “inactive” throughout. Further, the Potency entry in [13], in assay [14], in [16], in assay [17] and in [18] was “inactive” throughout.

On to `CC(=O)c1ccc(O)c(C(N)=O)c1`, for which the Potency entry in assay [1], in assay [2], in assay [3], in assay [4], in [5] and in assay [6] was “inactive” in each case. For the same molecule, the Potency result in [7], in assay [9], in assay [10], in [11], in assay [19] and in [12] was “inactive” throughout. Besides, the Potency result in assay [13], in assay [14], in [15], in [16] and in assay [17] was “inactive” each time.

As to `CC(C)(C)c1ccc(C=O)cc1`, the Potency entry in [1], in assay [2], in assay [3], in [4], in [5] and in [6] was “inactive” in each case. The Potency entry in assay [7], in assay [9], in assay [10], in assay [11], in assay [19] and in [12] was “inactive” in each case. Further, the Potency result in assay [13], in assay [14], in assay [15], in assay [16] and in assay [18] was “inactive” in each case.

In the case of `Oc1ccc(Sc2ccc(O)cc2)cc1`, the Potency entry in assay [1], in [3], in assay [4], in assay [5], in [6] and in assay [8] was “inactive” each time. In addition, the Potency result in assay [9], in assay [10], in assay [11], in assay [19], in assay [12] and in [13] was “inactive” each time. Also, the Potency result in assay [14], in [15], in assay [17] and in [18] was “inactive” throughout. Moreover, the Potency in assay [2] was 57.2 µM (active).

Turning to `COc1ccc(C(=O)NCc2ccc(OCCN(C)C)cc2)cc1OC`, the Potency entry in assay [1], in assay [2], in [3], in [4], in assay [5] and in [6] was “inactive” each time. The Potency entry in assay [8], in assay [9], in assay [10], in assay [11], in assay [19] and in [12] was “inactive” throughout. Besides, the Potency entry in assay [13], in assay [14], in [15], in [16], in [17] and in assay [18] was “inactive” each time.

With `Cc1cc(O)c(Cl)cc1C`, the Potency result in assay [1], in assay [2], in assay [3], in assay [4], in [6] and in [7] was “inactive” throughout. Besides, the Potency result in assay [8], in [9], in assay [10], in assay [11], in assay [19] and in assay [13] was “inactive” each time. Further, the Potency entry in [14], in assay [15], in [17] and in [18] was “inactive” each time.

On to `OC[C@H]1O[C@@H](O[C@H]2[C@H](O)[C@@H](O)[C@H](O)O[C@@H]2CO)[C@H](O)[C@@H](O)[C@H]1O`, for which the Potency result in assay [1], in assay [2], in assay [3], in [4], in assay [5] and in [6] was “inactive” in each case. Besides, the Potency result in assay [7], in assay [9], in [10], in assay [11], in [19] and in assay [12] was “inactive” each time. The Potency result in assay [13], in assay [14], in [15], in [17] and in [18] was “inactive” throughout.

The record behind these values is PubChem BioAssay (Tox21).
